Compound activity from PubChem BioAssay.
Fam108B counter: counter-screen for RBBP9 inhibitors: inhibitors of mouse Fam108B | recombinant Fam108B, FP-Rh probe fluorescence polarization | inhibition, % at 9.51 µM | hit rate 0.33% among 300,000;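 active = inhibition above the screen mean inhibition plus 3 SD, computed separately per campaign, cut at about 18% in these data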;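 also: inhibitors lower polarization as less probe binds the enzyme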
PME-1 inh: PME-1 (human) inhibition | Q9Y570 | inhibition, % at 5.9 µM | recombinant PME-1, FP-Rh probe fluorescence polarization | AID 2130 | hit rate 0.53% among 320,000;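 active = inhibition above the campaign mean of all compounds plus 3 SD, cut at about 26% in these data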;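 also: competitive labeling of PME-1 active site by serine hydrolase directed probe; 0% = PME-1 with DMSO and 100% = wells lacking PME-1 enzyme; inhibitors block probe labeling so polarization falls and inhibition rises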
Target sequence (Q9Y570 whole entry, looked up): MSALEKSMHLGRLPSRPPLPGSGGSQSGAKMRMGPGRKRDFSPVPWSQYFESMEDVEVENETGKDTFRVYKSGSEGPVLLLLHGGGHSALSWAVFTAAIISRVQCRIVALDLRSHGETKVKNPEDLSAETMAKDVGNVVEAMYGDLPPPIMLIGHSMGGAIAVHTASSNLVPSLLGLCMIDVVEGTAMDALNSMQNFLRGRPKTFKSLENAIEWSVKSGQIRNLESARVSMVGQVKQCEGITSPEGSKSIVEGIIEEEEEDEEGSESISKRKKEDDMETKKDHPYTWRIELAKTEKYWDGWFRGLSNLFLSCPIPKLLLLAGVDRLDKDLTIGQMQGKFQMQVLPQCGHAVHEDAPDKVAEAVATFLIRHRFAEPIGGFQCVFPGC
LYPLA1 counter: LYPLA1 (human) inhibition in PME1 counter-screen; inhibition, % at 5.9 µM; hit rate 0.16% among 320,000; AID 2174; recombinant LYPLA1, FP-Rh probe fluorescence polarization;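 active = inhibition above the mean of all tested compounds plus 3 SD, set per campaign, cut at about 14% in these data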;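 also: inhibitors block serine hydrolase probe labeling of LYPLA1 so polarization falls; 0% = enzyme with DMSO and 100% = wells lacking LYPLA1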
GSTO1 counter: GSTO1 inhibition, counter-screen for RBBP9 inhibitors; hit rate 1.1% among 300,000; AID 1974; inhibition, % at 5.96 µM; P78417; recombinant GSTO1, activity-based probe fluorescence polarization;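 active = inhibition above the campaign mean inhibition plus 3 SD, cut at about 35% in these data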;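 also: 0% = GSTO1-1 with DMSO and 100% = wells lacking GSTO1-1 enzyme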
PREPL inh: human PREPL enzyme inhibition; recombinant PREPL, fluorescence polarization activity-based probe; inhibition, % at 5.96 µM; hit rate 0.68% among 320,000; Q4J6C6;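 also: 0% = enzyme with DMSO and 100% = wells lacking enzyme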
LYPLA2 counter: blocks human lysophospholipase 2, a PME1 counter-screen. hit rate 0.38% among 320,000. inhibition, % at 5.9 µM. recombinant LYPLA2, FP-Rh probe fluorescence polarization. O95372;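 active = inhibition above the screen-wide mean plus 3 SD, limit set per campaign, cut at about 26% in these data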;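 also: 0% = LYPLA2 with DMSO and 100% = wells lacking LYPLA2 enzyme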
Target sequence (O95372 whole entry, looked up): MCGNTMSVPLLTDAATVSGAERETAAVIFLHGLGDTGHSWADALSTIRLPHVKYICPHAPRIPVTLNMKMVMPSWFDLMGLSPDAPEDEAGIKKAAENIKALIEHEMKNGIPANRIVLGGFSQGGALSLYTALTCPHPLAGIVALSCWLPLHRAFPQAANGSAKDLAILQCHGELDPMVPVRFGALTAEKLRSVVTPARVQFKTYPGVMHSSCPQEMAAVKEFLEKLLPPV
Fam108b inh conf: confirmation of mouse Fam108b serine hydrolase inhibitors; shares compounds with Fam108B counter; recombinant Fam108b, FP-Rh probe fluorescence polarization; inhibition, % at 9.51 µM; hit rate 44% among 930; AID 1978;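 active = inhibition above a limit from the primary screen, the mean over all compounds plus 3 SD, cut at about 19% in these data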;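 also: 0% = median of active Fam108b wells and 100% = catalytically dead S170A mutant; inhibitors free the probe so polarization falls as inhibition rises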
Fam108b inh: inhibits mouse Fam108b in gel-based ABPP. shares compounds with Fam108B counter. recombinant Fam108b, fluorophosphonate probe. inhibition, % at 20 µM. hit rate 44% among 260. AID 588649; in the data active = inhibition above about 40%
GSTO1 inh conf: GSTO1 (human) inhibition, confirmation | shares compounds with GSTO1 counter | recombinant GSTO1, probe fluorescence polarization | inhibition, % at 5.96 µM | hit rate 54% among 2,400;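 active = inhibition above the primary screen's cutoff, its mean inhibition plus 3 SD, cut at about 35% in these data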;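 also: loss of polarization as inhibitors block binding of rhodamine sulfonate ester activity probe; 0% = GSTO1 with DMSO and 100% = wells lacking GSTO1 enzyme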
GSTO1 recomb ABPP: GSTO1 (human) inhibition by gel ABPP. recombinant GSTO1, gel ABPP SE-Rh probe fluorescence. shares compounds with GSTO1 counter. hit rate 30% among 130. AID 463110. inhibition, % at 1 µM;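 active = inhibition of the enzyme GSTO1 above about 75%, limit read from the data; inactive = inhibition below that limit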
LYPLA1 confirm: LYPLA1 (human) inhibition, confirmation counter-screen. shares compounds with LYPLA1 counter. inhibition, % at 5.9 µM. recombinant LYPLA1, FP-Rh probe fluorescence polarization. AID 2233. hit rate 69% among 480;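 active = mean inhibition across replicates above the hit cutoff set in the primary screen, cut at about 15% in these data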;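 also: loss of FP-Rh probe labeling of LYPLA1 seen as lower polarization; 0% = LYPLA1 with DMSO and 100% = wells lacking LYPLA1 enzyme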
LYPLA2 confirm: LYPLA2 (human) inhibition, confirmation counter-screen. recombinant LYPLA2, FP-Rh probe fluorescence polarization. hit rate 72% among 1,100. shares compounds with LYPLA2 counter. inhibition, % at 5.9 µM;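 active = mean inhibition across replicates above the hit cutoff set in the primary screen, cut at about 26% in these data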;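 also: blocked labeling of the enzyme by serine hydrolase FP-Rh probe lowers polarization; 0% = enzyme with DMSO and 100% = wells lacking LYPLA2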
PREPL inh cf: human PREPL inhibition, confirmation | hit rate 67% among 2,000 | recombinant PREPL, fluorescence polarization activity probe | inhibition, % at 5.96 µM | shares compounds with PREPL inh;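 also: 0% = protein with DMSO and 100% = wells lacking protein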
The depositor's hits bear a star; · = not tested or not shown. The list is not random: actives were taken first. Their share in the collection is about 2%. Rule as the data show it, unless noted: active = inhibition above about 43%; inactive = the rest.

SMILES	Fam108B counter	PME-1 inh	LYPLA1 counter	GSTO1 counter	PREPL inh	LYPLA2 counter	GSTO1 inh conf	others
Cc1nc2c(=O)n(C)c(=O)nc-2n(C)n1	66*	36*	88*	98*	44*	88*	96*	Fam108b inh conf=82*;Fam108b inh=5;LYPLA1 confirm=83*;LYPLA2 confirm=95*;PREPL inh cf=51*
Clc1ccc(CO/N=C(\Cn2ccnc2)c2ccc(Cl)cc2Cl)c(Cl)c1	-1	0	-1	2	-14	4	·
NC(N)=N/N=C/c1ccc(N(c2ccccc2)c2ccccc2)cc1	19*	16	3	9	77*	8	·	Fam108b inh conf=19*;PREPL inh cf=68*
CCCNC(=O)c1c(N)n(Cc2ccco2)c2nc3ccccc3nc12	3	-5	2	17	16	-1	·
O=C1NC(=S)N(C2CC2)C(=O)/C1=C/c1ccc2c(c1)CCN2CCCCl	0	-7	-3	56*	2	2	63*
COC(=O)C1=C(c2c(C)noc2C)C[C@@H]2CC[C@H]1N2C(=O)NCC1CC1	·	2	1	·	12	-3	·
O=C1C(=O)c2ccccc2-c2ccccc21	64*	37*	83*	90*	53*	85*	94*	Fam108b inh conf=65*;Fam108b inh=15;LYPLA1 confirm=85*;LYPLA2 confirm=90*;PREPL inh cf=50*
C[n+]1c2ccccc2nc2ccc(NCCO)cc21	72*	71*	70*	69*	69*	63*	46*	Fam108b inh conf=42*;Fam108b inh=0;LYPLA1 confirm=63*;LYPLA2 confirm=48*;PREPL inh cf=66*
C=CCN1C(=O)/C(=C/c2ccc3c(c2)CCCN3CCC)C(=O)NC1=S	-6	-10	-6	8	6	-18	·
COC(=O)C1=C(c2cccc(C#N)c2)C[C@@H]2CC[C@H]1N2C(=O)N1CCC(C)CC1	·	-2	-4	·	3	-4	·
CCC(C(=O)N1CCC2(CC1)OCCO2)n1c2ccccc2c2nc(=O)cc(C)n21 (stereo not given)	1	2	-3	2	10	-2	·
CCC(C)N1C(=O)/C(=C\c2cc3c4c(c2)CCCN4CCC3)C(=O)NC1=S (stereo not given)	-4	-8	-9	-4	-7	-19	·
COc1ccc(CCNCc2c(OC)ccc3ccccc23)cc1	1	0	0	-2	-73	2	·
CCn1nc(-c2ccccc2)nc2c(=O)n(C)c(=O)nc1-2	65*	42*	89*	90*	56*	96*	92*	Fam108b inh conf=86*;Fam108b inh=0;PREPL inh cf=44*
COc1cc(O)c(C(=O)O)c(-c2cc(O)c(O)cc2C)c1	5	-2	3	64*	9	5	23
CC(C)(C)N1C(=O)NC(=O)/C(=C\c2ccc3c(c2)CCN3CCCCl)C1=O	4	-1	-5	38*	8	1	66*
C[C@]12CCC3C(CC[C@H]4C[C@@H](O)CC[C@]34C)C1CC[C@@H]2OC(=O)[C@H](N)CCCCN (stereo not given in full)	·	·	·	·	9	·	·
N=c1sccn1Cc1ccc(Cl)cc1Cl	0	-3	3	75*	6	0	7
COC(=O)C1=C(c2ccc3ccccc3c2)C[C@@H]2CC[C@H]1N2C(=O)N1CCCCC1	·	-7	2	·	-21	3	·
COc1ccc(/C=N\N=C(N)N)cc1	1	-1	4	0	-2	4	·
CC(N)Cc1cn(Cc2ccccc2)c2ccccc12 (stereo not given)	2	-1	2	11	8	1	·
COc1ccc(OC)c(N2C(=O)/C(=C/c3ccco3)C(=O)NC2=S)c1	82*	39*	-13	-2	41	30*	·	Fam108b inh conf=14;LYPLA2 confirm=-11
CC(C)C[C@H]1C(=O)N2CCC[C@H]2[C@]2(O)O[C@](NC(=O)[C@@H]3C=C4c5cccc6[nH]cc(c56)C[C@H]4N(C)C3)(C(C)C)C(=O)N12	16	8	1	51*	38	8	6
Cc1cc(NC(=O)CCl)no1	3	0	-4	87*	2	1	98*
Cc1ccccc1CCNCc1cc2cccc(C)c2[nH]c1=O	1	0	4	1	-6	2	·
SMILES	Fam108B counter	PME-1 inh	LYPLA1 counter	GSTO1 counter	PREPL inh	LYPLA2 counter	GSTO1 inh conf	others
CC1CCN(C(=O)CCl)CC1	4	2	4	93*	-3	10	95*	GSTO1 recomb ABPP=83*
OCCNc1c2c(nc3ccccc13)CCCC2	-1	-12	-2	3	6	4	·
COC(=O)CCCC(NC(=S)N1CC2C[C@@H](C1)Cn1c2cccc1=O)C(=O)OC (stereo not given in full)	-5	0	-5	7	-2	-5	·
CC(C)CNC(=O)c1c(N)n(Cc2ccco2)c2nc3ccccc3nc12	15	0	-8	42*	20	-10	-1
CC(C)CCNC(=O)c1c(N)n(Cc2ccc3c(c2)OCO3)c2nc3ccccc3nc12	7	0	-6	40*	1	-9	69*
CC(C)CNC(=O)c1c(N)n(Cc2ccc3c(c2)OCO3)c2nc3ccccc3nc12	8	5	-7	62*	11	1	1
CCCCCCC(C)(C)c1ccc([C@@H]2C[C@H](O)CC[C@H]2CCCO)c(O)c1	1	-1	0	3	0	1	·
CCCNC(=O)c1c(N)n(Cc2ccc3c(c2)OCO3)c2nc3ccccc3nc12	-1	8	3	16	-3	2	·
CCN1C(=O)/C(=C/c2ccc3c(c2)CCN3CCCCl)C(=O)NC1=S	5	-1	-4	56*	11	3	70*
COC(=O)C1=C(c2ccc(F)cc2F)C[C@@H]2CC[C@H]1N2C	·	-3	0	·	-5	4	·
CNc1ccc2nc3ccccc3[n+](C)c2c1	102*	116*	103*	101*	98*	117*	62*	Fam108b inh conf=67*;Fam108b inh=15;LYPLA1 confirm=83*;LYPLA2 confirm=94*;PREPL inh cf=84*
